Screens from PubChem.
Only some compounds are listed: those with a hit (about 2.1% of all), similar ones and a draw of the others.
AF4-AF9 inh: inhibitors of human MLL-AF4/AF9 interaction | P42568 | AlphaScreen, biotin-AF4 peptide binding to FLAG-AF9 | inhibition, % at 10 µM | actives 0.47% (n = 350,000);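 active = every replicate reaching a set inhibition limit, whatever the replicate mean, cut at about 25% in these data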;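 also: 0% = plate neutral control median and 100% = total signal loss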
NSD2 HMT inh: inhibitors of human histone methyltransferase NSD2 | actives 0.54% (n = 310,000) | AID 743445 | inhibition, % at 12.5 µM | NSD2 peptide methylation, AlphaScreen, 120 min; in the data active = inhibition above about 50%
Env fusion inh: blocks HIV Env-driven cell-cell fusion; HeLa-JRFL Env/CEM21 cell fusion, luciferase; inhibition, % at 12.3 µM; actives 1.1% (n = 360,000); AID 651610;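 active = mean replicate inhibition score of at least 50 and every replicate individually at or above 50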;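 also: 0% = plate neutral controls and 100% = maraviroc near 300 nM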
GSIS activator: GLuc luminescence reporter in INS-1E cells, primary screen for activators of glucose-dependent secretion of insulin. INS-1E GLuc reporter insulin secretion, 2-3 h. actives 0.61% (n = 370,000). activation, % at 16.6 µM;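 active = lowest replicate activation of at least 40%, so every replicate reaches that level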;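 also: 0% = median of neutral control wells and 100% = median of IBMX positive control wells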
PGC1a acetyl inh: modulators of PGC1a acetylation; actives 0.17% (n = 350,000); inhibition, % at 15.6 µM; U2OS PGC1a acetylation, AlphaScreen anti-acetyl-lysine; with virally co-expressed GCN5 acetyltransferase; AID 651687;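 active = every replicate shows inhibition of at least 40%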;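 also: 0% = neutral control wells and 100% = positive control wells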
AlphaScreen art: counter-screen for NSD2 inhibitors: AlphaScreen artifacts. shares compounds with NSD2 HMT inh. AlphaScreen artifact counterscreen, preloaded methylated H4 peptide. AC35, µM (top dose mostly 10 µM), for the others: at the highest dose activity change, negative = signal loss. actives 9.4% (n = 1,500); call rule not given here
* = called active by the depositor; x = not tested or not shown; [ ] = remark or other dose.

SMILES	AF4-AF9 inh	NSD2 HMT inh	Env fusion inh	GSIS activator	PGC1a acetyl inh	AlphaScreen art
Nc1nnc(SCCCOc2ccc(F)cc2)s1	-1	1	-16	-8	-2	x
Cc1ccc(-c2cc(C(F)(F)F)n3nc(C(=O)N4CCN5CCCC5C4)cc3n2)cc1 (centres undefined)	7	75*	27	9	-7	0%
CCCOc1ccc(C(C)=O)cc1CC(C(N)=O)C(N)=O	x	135*	x	x	5	2%
C[C@H]1CN([C@@H](C)CO)S(=O)(=O)c2ccc(C#CC3(O)CCCC3)cc2O[C@@H]1CN(C)CC1CC1	2	x	-11[16.7 µM]	32	-5	x
CC(=O)N1CCN(c2ccc(NC(=O)c3ccc(OCc4ccccc4)cc3)cc2)CC1	x	x	7	4	x	x
CSC1=C(C#N)C2(CCCCC2)C(C(=O)Nc2ccccc2)=C(C)N1	0	-3	19	-10	-7	x
NC(N)=N/N=C/c1ccc(Cl)c(Cl)c1	4	2	14	x	-1	x
COc1ccc(/C=C2/C(=O)N(c3c(F)c(F)c(F)c(F)c3F)N=C2C)cc1	7	58*	-6	-10	15	2%
CC1(C(=O)Nc2ccc3c(c2)OCCO3)CCN1Cc1csc2ccccc12 (centres undefined)	0	2	25	-11	-25	x
Cc1cc(C)c2c(c1)N[C@H](c1cccs1)[C@@H]1CCO[C@H]21	1	50*	-2	x	x	-1%
O=C(c1coc(=O)c(Br)c1)N1CCOCC1	x	141*	x	x	-1	-8%
Cc1cc(C)nc(NS(=O)(=O)c2ccc(NC(=O)c3ccccc3Br)cc2)n1	-4	65*	-4	-3	3	1%
CN1CCN(C2=C(Cl)C(=O)c3ccccc3C2=O)CC1	12	106*	6	-13	x	-3%
O=C1N/C(=N\S(=O)(=O)Cc2ccccc2)S/C1=C/c1cccc([N+](=O)[O-])c1	-7	19	3	-44	-2	x
O=C(CC(=O)Nc1ccc(Cl)cc1)N/N=C\c1cccc(F)c1	-2	113*	-2	-6	0	2%
C/C(C/C(C)=C1/SC(=S)NC1=O)=C1\SC(=S)NC1=O	-6	132*	11	-1	0	-15%
Cc1ccc(NC(=O)CSc2nc3ccccc3c(=O)[nH]2)cc1[N+](=O)[O-]	0	1	-13	x	-5	x
O=C(O)CN1C(=O)/C(=C/c2ccc(SCc3ccccc3)o2)SC1=S	-2	54*	6	-18	x	-6%
CN(CCc1ccccc1)C1CCCN(S(=O)(=O)N(C)C)C1 (centres undefined)	1	53*	12	5	-4	-1%
CCN(CC)CCNc1nc(SC)nc2sc3c(c12)CCN(C)C3	10	62*	17	12	-2	-7%
O=C(O)C1CCCN1C(=O)Nc1ccc(F)cc1 (centres undefined)	x	0	-28	x	11	x
Cc1ccc(NC(=O)CN2C(=O)N/C(=C/c3ccc(C)o3)C2=O)cc1	x	1	x	x	-17	x
COc1cc(CN2C[C@@H](CO)O[C@@H](n3cnc4c(NCc5ccc(F)cc5)ncnc43)C2)cc(OC)c1OC	1	0	1	-14	-1	x
CC(C)Cn1c(N)c(C(=O)COC(=O)c2ccc3c(c2)OCCO3)c(=O)n(C)c1=O	x	-3	35	-28	-7	x
CCOc1ccc(N=Nc2ccc(O)c3ncccc23)cc1	6	0	1	-2	x	x
SMILES	AF4-AF9 inh	NSD2 HMT inh	Env fusion inh	GSIS activator	PGC1a acetyl inh	AlphaScreen art
CC1CN(Cc2cc(=O)n3ccsc3n2)CC(C)O1 (centres undefined)	x	62*	x	x	3	1%
O=C1CC(N2CCN(c3ccc(F)cc3)CC2)C(=O)N1Cc1cccs1 (centres undefined)	x	x	x	x	31	x
N#C/C(=C\c1ccc(O)c(O)c1)S(=O)(=O)c1ccccc1	x	x	-22	x	5	x
CCN(CC)C(=O)CSc1nc2ccccc2c(=O)n1CCC(=O)NCc1ccc(F)cc1	x	121*	-40	x	10	0%
CCN(CC)C(=O)C1CCCN(Cc2ccc(OC)c(C)c2C)C1 (centres undefined)	x	53*	-31	16	3	-5%
COc1ccc(-c2ncncc2-c2ccccc2)c(O)c1	2	68*	29	17	8	-2%
COc1ccc(CNC(=O)CN(c2ccc(C)cc2)S(=O)(=O)c2c(C)noc2C)cc1	-22	63*	-1	7	x	-1%
